Compound activity (PubChem)
aSyn 5UTR act: Activators working through SNCA 5'UTR binding (MLPCN). hit rate 7.1% among 300,000. alpha-synuclein 5'UTR reporter, activators screen. AID 1814. activity score, % (tested at 7.5 µM), hits read low; in the data active = activity score below about -60%
The depositor's hits bear a star. Not all results are given here.

SMILES	aSyn 5UTR act
Cc1sc2ncn(/N=C/c3ccco3)c(=O)c2c1C	-67*
Cc1ccc(C(C)C)c(OCC(=O)Nc2ccc3c(c2)nc(CCN2CCCCC2)n3C)c1	110
CCOc1ccc(NC(=S)c2ccncc2)cc1	-110*
Cc1cc(C)n(-c2ccc(C(=O)OCc3ccccc3)cc2)n1	-68*
O=C(NCc1ccco1)Nc1ccc(Br)cc1	-119*
Cc1cc(C)cc(C(=O)O/N=C(\N)c2ccc(Br)cc2)c1	-83*
CCN(C(=O)c1ccco1)c1nc(-c2ccc(OC)cc2)cs1	-159*
Cc1cc(Nc2ccc(Cl)cc2)nc(N)n1	-111*
O=c1c2oc3nc4c(cc3c2ncn1CCCc1ccccc1)CCCC4	-105*
C/C(N)=C(/C#N)C(=O)CSc1nnc(-c2ccc(OC(F)F)cc2)o1	-204*
CC1CCN(Cc2c(C(=O)N/N=C/c3ccc(C(C)(C)C)cc3)nnn2-c2nonc2N)CC1	64
Cc1nc(N)sc1-c1csc(Nc2ccccc2)n1	-130*
COC(=O)c1cn(C(=O)/C=C/c2ccc(OC)c(OC)c2)c2ccccc12	-78*
COc1ccccc1NC(=O)c1ccc2nc(C)sc2c1	-105*
COc1ccc(NC(=S)NCCCCCC(=O)C[N+](=O)[O-])cc1	-82*
O=[N+]([O-])c1ccc(-c2nnc(S)n2-c2ccccc2)cc1	-95*
O=C(Nc1ccc(Br)cc1Cl)c1ccc2c(=O)n3c(nc2c1)CCC3	-190*
Oc1ccc(Cl)cc1-c1cc(-c2ccccc2Cl)[nH]n1	-158*
Cc1cccc(-c2cc3nc(C)cc(C)n3n2)c1	-235*
CC(C)(C)NC(=S)NCCc1ccccc1	-192*
Cc1cc(C(=O)N/N=C/c2cc(Br)ccc2OC(=O)c2ccc(Br)cc2)n[nH]1	84
Cc1cc(C(=O)CSc2nc3ccccc3n2CCC#N)c(C)n1Cc1cccs1	-124*
Cc1ccc(NC(=O)c2ccco2)c([N+](=O)[O-])c1	-197*
Fc1cc(Cl)c(OCc2noc(-c3ccsc3)n2)c(Cl)c1	-81*
Cc1ccccc1Nc1nc(N)nc(COC(=O)c2cccn2C)n1	-122*
SMILES	aSyn 5UTR act
Cc1nnsc1S(=O)c1ccc(Cl)c(Cl)c1 (stereo not given)	-89*
Nc1ccccc1NC(=O)c1ccccc1N	-139*
Cc1cc(C)n2nc(C(=O)Nc3ccc4c(c3)OCO4)cc2n1	-84*
COc1ccc(-c2cc(-c3ccc(OC)c(OC)c3)n[nH]2)c(O)c1	-163*
Cc1[nH]n(-c2nc(-c3cccc([N+](=O)[O-])c3)cs2)c(=O)c1C	-135*
CNC(=O)c1c(NC(=O)c2nc3ccccc3s2)sc2c1CCC2	-256*
CCCN1CCC(=O)N([C@H](CSc2ccc(Br)cc2)c2ccccc2)CC1	-120*
C/C(=N\Nc1ccc([N+](=O)[O-])cc1)c1ccco1	-180*
Nc1c(C(=O)c2ccccc2)sc2nsc(SCCN3CCCC3)c12	-87*
Cc1cccc(-n2ncc3c(NCCCN4CCCC4=O)ncnc32)c1	-143*
Cc1ccc(SCC(=O)Nc2ccc(-c3nnc(-c4ccco4)o3)cc2)cc1	-106*
C/C(=N\NC(=O)c1ccoc1C)c1cccnc1	-117*
CCOC(=O)c1csc(Nc2nc3ccc(F)cc3s2)n1	-82*
COc1cccc(Cn2c(=O)oc3ccccc32)c1	-77*
Cc1ccc(NC(=O)/C=C/c2cccs2)c([N+](=O)[O-])c1	-161*
N#C/C(=C/C=C/c1ccccc1)C(=O)Nc1ccccc1	-109*
O=C(Nc1ccccc1F)c1ccc(-c2cccc([N+](=O)[O-])c2)o1	-141*
c1ccc(Cn2c(-c3ccco3)nc3nc4ccccc4nc32)cc1	-215*
NC(=O)c1ccccc1OCCOc1ccc(Br)cc1	-63*
O=C(NCCC1=CCCCC1)Nc1ccc2nsnc2c1	-110*
CC(C)c1ccc(NC(=O)N2CCc3ccccc3C2)cc1	-261*
c1ccc(-c2nc(-c3ccco3)cs2)nc1	-183*
Cc1cc(C)n(-c2nc(NCC(C)O)c3c4c(sc3n2)CCCC4)n1 (stereo not given)	-62*
Cc1ccc(Nc2nc(C)cs2)cc1	-125*
CCc1ccc(N=C2N=C(N)c3ccccc32)cc1	-98*
SMILES	aSyn 5UTR act
COc1ccc(CC(=O)NCc2ccccc2)cc1	-154*
O=c1cc(-c2ccc(O)cc2)oc2ccc(O)cc12	-151*
COc1ccc(N(C(=O)c2ccco2)S(=O)(=O)c2cc(OC)ccc2OC)cc1	-113*
Nc1c(C(=O)Nc2ccc(Cl)cc2)oc2ccccc12	-253*
Cc1ccc(-n2ncc3c(NNC(=O)c4ccco4)ncnc32)cc1Cl	-166*
CSc1ccc(N=Nc2c(C)[nH]n(C)c2=O)cc1	-62*
O=C(Cc1ccc(-c2ccccc2)cc1)Nc1ccccn1	-118*
O=C(O)C1CC(=O)N(c2ccc(OCc3ccccc3)cc2)C1 (stereo not given)	-66*
Cc1cc(C)cc(C(=O)NC(=S)Nc2ccc3c(c2)OCCO3)c1	-219*
CC(C)(C)c1cnnn1-c1ccc(NC(=O)c2ccc3c(c2)OCO3)cc1	-86*
CC(=O)n1cc(/C=N/NC(=O)c2ccc(Cl)cc2)c2ccccc21	-69*
COc1ccc(Oc2cnc3ccccc3n2)cc1	-65*
Cc1cccc(Nc2nnc(SCC(=O)NC(=O)Nc3ccc4c(c3)OCCO4)s2)c1	-95*
Cc1ccc(/C(N)=N/OC(=O)CSc2ccccc2)cc1	-185*
Cc1nc2sc(-c3ccccc3)nn2c(=O)c1Br	-78*
c1cncc(-c2noc(C34CC5CC(CC(C5)C3)C4)n2)c1	-87*
Cn1cnnc1SCc1ccc(-c2ccc(Br)cc2)o1	-72*
COc1ccc(-c2noc(-c3cccc(Cl)c3)n2)cc1OC	-184*
O=C(c1ccccc1)c1ccc2nc(-c3ccc(NC(=O)c4ccccc4Br)cc3)[nH]c2c1	75
COc1ccc(-c2ccc3ccccc3n2)cc1OC	-171*
CCN(CC)c1ccc(N=Cc2c(C)[nH]c3ccccc23)cc1	63
CCN(CC)S(=O)(=O)c1ccc(N2CCc3ccccc3C2)nc1	-78*
Cc1ccc2c(c1)C(O)(CC(=O)/C=C/C=C/c1ccccc1)C(=O)N2 (stereo not given)	-112*
COc1ccccc1NC(=O)c1ccc([N+](=O)[O-])o1	-98*
COc1cc2c(c(OC)c1OC)-c1ccc(OC)c(=O)cc1C(NC(C)=O)CC2 (stereo not given)	75
SMILES	aSyn 5UTR act
CN1CCN(c2ccc(NC(=S)NC(=O)c3cccc4c(Cl)cccc34)cc2)CC1	-128*
O=C(Nc1nnc(CC2=CCCCC2)s1)c1cccs1	-93*
O=C(Nc1ccc(N2CCOCC2)c(Cl)c1)c1ccccc1F	-172*
Fc1ccc(/C=N/Nc2ccccn2)cc1	-120*
CC(=O)c1sc(NC(=O)c2cccs2)nc1C	-98*
Cn1ccs/c1=N\C(=O)Nc1cccc(Cl)c1	-154*
COc1ccccc1CNC(=O)Cc1ccccc1	-77*
CCOC(=O)Nc1sc2c(c1C#N)CCC(C)C2 (stereo not given)	-161*
C=CCOc1ccc(C(=O)Nc2ccc(OCC)cc2)cc1	-70*
CCOc1ccc(/C=N/Nc2nc(C)cs2)c(O)c1	-260*
